Measurements as given in the supplement of paper PMC12067093, “Discovery and optimisation of a covalent ligand for TRIM25 and its application to targeted protein ubiquitination” (Chemical Science, 2025).
Of roughly 21,000 targets only a part is listed; those with the largest changes were picked by preference.

Compound: CC1Cc2ccccc2N1C(=O)C1CCCN(C1)C(=O)CCl (mixture of isomers) [TRIM25 ligand 11 (diastereomer mixture)]
Assay: probe-labelled cysteine peptide fold change vs DMSO (competition) (log2 fold change); higher = less target engagement (more negative = stronger competition)
Conditions: THP-1, incubation time: 4 h
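Further: competitive chemoproteomic profiling in live THP-1 cells with an iodoacetamide desthiobiotin (IA-DTB) probe, comparing probe-labelled peptide intensities in compound-treated cells against DMSO-treated controls.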

Chain of UniProt P51531 (P51531 whole entry, looked up): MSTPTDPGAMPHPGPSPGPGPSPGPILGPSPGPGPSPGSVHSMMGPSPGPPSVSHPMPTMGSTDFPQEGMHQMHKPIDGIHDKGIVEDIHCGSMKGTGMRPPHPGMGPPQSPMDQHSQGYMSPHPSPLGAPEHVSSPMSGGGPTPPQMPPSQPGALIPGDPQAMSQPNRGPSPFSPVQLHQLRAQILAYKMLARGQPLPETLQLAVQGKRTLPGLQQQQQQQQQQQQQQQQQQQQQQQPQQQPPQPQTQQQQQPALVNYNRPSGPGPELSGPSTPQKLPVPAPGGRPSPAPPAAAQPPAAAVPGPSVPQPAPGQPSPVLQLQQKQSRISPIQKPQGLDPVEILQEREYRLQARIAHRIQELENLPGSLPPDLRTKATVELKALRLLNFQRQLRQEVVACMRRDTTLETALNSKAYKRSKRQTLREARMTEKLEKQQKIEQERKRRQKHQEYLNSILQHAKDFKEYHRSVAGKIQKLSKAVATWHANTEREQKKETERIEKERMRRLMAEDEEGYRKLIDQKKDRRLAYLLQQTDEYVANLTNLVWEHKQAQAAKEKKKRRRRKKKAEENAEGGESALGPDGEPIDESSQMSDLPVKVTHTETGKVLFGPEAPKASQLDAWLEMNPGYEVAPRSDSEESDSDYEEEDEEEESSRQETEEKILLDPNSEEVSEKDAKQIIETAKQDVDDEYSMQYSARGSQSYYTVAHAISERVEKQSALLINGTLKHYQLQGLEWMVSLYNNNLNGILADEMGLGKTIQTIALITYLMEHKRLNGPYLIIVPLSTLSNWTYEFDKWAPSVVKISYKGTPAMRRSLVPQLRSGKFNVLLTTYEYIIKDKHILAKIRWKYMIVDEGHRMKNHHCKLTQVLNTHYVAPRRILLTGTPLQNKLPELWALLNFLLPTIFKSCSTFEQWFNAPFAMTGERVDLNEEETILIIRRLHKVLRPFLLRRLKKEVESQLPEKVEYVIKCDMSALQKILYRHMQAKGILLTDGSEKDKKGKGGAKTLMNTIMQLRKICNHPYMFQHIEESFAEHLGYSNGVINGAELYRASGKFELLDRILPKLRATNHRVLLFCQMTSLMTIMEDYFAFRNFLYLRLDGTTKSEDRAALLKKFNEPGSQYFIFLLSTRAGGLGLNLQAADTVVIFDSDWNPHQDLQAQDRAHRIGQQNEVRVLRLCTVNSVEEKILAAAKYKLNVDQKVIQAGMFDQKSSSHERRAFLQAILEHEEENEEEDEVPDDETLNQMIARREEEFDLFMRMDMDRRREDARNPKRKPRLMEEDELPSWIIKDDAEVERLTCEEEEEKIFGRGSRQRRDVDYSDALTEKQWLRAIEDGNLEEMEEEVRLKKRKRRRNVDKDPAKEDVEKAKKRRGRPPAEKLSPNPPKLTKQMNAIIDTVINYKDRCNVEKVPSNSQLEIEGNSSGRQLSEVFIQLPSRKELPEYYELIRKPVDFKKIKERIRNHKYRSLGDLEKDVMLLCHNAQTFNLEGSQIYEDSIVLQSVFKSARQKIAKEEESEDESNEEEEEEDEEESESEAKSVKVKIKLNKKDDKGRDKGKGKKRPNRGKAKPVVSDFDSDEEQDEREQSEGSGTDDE
Chain of UniProt Q92922 (Q92922 whole entry, looked up): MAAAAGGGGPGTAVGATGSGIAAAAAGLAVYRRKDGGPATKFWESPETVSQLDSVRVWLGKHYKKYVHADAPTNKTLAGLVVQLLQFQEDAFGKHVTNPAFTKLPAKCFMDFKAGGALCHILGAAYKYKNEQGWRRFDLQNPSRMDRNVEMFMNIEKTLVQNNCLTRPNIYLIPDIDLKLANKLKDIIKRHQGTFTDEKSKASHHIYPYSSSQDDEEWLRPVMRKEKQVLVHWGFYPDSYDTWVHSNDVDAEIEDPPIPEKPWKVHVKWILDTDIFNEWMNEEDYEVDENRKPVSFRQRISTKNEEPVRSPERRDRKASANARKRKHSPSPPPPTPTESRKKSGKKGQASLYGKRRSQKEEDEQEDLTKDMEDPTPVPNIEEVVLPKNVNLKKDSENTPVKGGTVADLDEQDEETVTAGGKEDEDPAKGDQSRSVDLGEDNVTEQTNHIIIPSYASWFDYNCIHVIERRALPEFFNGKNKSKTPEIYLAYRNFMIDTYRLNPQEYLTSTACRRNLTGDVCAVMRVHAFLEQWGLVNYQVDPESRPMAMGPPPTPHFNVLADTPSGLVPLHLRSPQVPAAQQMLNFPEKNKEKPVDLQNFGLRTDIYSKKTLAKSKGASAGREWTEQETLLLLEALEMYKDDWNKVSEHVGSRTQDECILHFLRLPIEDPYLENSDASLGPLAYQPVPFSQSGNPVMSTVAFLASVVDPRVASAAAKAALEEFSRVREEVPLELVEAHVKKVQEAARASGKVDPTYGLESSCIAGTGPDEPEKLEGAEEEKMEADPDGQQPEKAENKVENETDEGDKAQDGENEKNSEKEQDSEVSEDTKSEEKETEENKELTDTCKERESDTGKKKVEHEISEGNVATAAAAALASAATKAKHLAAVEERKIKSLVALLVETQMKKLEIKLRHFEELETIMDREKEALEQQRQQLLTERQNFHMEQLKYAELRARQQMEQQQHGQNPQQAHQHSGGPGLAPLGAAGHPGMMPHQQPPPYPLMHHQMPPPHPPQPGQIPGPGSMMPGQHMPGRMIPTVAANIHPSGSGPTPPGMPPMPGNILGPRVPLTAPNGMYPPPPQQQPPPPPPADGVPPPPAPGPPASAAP
Chain of UniProt Q13485 (Q13485 whole entry, looked up): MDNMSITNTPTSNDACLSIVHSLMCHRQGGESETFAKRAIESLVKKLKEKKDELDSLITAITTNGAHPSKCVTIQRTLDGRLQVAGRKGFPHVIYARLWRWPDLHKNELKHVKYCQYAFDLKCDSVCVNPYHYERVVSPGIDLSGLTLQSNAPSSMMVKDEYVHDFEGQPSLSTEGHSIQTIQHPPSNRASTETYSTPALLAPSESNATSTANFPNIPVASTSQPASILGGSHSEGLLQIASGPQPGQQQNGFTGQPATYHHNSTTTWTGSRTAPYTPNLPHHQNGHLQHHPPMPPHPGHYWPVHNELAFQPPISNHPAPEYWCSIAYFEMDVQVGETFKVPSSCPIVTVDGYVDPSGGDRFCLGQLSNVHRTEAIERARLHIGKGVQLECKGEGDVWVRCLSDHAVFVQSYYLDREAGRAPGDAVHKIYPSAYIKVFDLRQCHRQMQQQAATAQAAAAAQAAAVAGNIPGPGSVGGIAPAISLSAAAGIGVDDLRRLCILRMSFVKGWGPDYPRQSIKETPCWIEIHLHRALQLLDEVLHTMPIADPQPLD
Chain of UniProt P16260 (P16260 whole entry): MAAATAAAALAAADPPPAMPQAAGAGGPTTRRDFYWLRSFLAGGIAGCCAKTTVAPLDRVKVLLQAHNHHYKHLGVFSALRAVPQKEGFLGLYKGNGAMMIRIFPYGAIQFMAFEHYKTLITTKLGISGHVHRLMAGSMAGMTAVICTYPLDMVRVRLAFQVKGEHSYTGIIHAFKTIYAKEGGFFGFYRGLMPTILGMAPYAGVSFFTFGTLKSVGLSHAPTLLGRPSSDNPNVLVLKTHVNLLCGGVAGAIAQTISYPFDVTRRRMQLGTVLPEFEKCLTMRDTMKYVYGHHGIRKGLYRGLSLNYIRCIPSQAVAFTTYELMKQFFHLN
Chain of UniProt P60903 (P60903 whole entry): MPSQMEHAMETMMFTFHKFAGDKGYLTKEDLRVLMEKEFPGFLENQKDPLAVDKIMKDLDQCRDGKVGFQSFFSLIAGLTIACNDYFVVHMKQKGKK
Chain of UniProt P22307 (P22307 whole entry, looked up): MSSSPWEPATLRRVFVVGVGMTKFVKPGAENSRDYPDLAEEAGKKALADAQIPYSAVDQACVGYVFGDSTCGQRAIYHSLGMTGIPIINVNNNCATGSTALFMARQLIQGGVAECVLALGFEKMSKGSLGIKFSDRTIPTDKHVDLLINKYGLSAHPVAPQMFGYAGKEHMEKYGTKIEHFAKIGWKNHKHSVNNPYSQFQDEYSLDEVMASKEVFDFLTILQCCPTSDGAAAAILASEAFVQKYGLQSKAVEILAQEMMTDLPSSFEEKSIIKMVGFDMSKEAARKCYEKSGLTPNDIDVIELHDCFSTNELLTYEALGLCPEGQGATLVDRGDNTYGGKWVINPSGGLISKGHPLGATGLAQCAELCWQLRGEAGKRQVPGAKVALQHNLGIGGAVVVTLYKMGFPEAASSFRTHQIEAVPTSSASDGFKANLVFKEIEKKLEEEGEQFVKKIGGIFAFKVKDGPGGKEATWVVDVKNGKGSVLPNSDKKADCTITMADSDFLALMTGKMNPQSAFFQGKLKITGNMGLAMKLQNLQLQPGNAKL
Chain of UniProt Q12824 (Q12824 whole entry, looked up): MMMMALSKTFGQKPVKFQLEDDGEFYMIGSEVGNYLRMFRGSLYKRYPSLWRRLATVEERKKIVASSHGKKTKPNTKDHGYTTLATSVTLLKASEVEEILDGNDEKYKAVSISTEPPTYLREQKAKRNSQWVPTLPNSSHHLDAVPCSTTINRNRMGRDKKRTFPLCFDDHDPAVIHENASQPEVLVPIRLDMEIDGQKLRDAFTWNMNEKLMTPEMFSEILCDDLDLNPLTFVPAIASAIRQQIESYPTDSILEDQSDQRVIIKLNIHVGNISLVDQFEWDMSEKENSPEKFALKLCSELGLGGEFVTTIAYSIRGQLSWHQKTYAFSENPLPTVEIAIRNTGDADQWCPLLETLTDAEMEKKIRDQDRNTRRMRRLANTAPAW
Chain of UniProt Q9NXA8 (Q9NXA8 whole entry, looked up): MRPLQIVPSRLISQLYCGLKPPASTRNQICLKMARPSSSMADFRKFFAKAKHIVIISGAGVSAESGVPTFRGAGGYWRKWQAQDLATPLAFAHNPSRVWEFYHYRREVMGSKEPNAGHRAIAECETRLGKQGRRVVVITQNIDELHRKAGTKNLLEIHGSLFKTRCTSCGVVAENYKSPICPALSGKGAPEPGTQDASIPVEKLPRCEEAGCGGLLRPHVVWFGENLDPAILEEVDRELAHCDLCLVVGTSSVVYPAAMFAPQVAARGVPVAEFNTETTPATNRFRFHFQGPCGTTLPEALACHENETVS

Target	probe-labelled cysteine peptide fold change (10 µM)	probe-labelled cysteine peptide fold change (50 µM)
RTN3_O95197-3_46_SCSSSCAVHDLIFWR (UniProt O95197)	-0.00795	-0.919
SETDB1_Q15047_582_LFYLPHVCSYTCLSR (UniProt Q15047)	-0.142	-0.048
SNRPD2_P62316_63_HCNMVLENVK (UniProt P62316)	-0.117	-0.0606
SNRPD2_P62316_63_AFDRHCNMVLENVK (UniProt P62316)	-0.388	-0.34
SMAD4_Q13485_391_GVQLECK (UniProt Q13485)	0.0468	0.21
RPS5_P46782_155_VNQAIWLLCTGAR (UniProt P46782)	0.00589	0.118
SEC23A_Q15436_88_LWACNFCYQR (UniProt Q15436)	0.0643	0.249
RUVBL2_Q9Y230_227_FVQCPDGELQK (UniProt Q9Y230)	0.151	-0.0879
SETDB1_Q15047_1207_QFYDGEESCYIIDAK (UniProt Q15047)	-0.0777	-0.0706
S100A10_P60903_62_DLDQCR (UniProt P60903)	-0.0944	-0.0317
SMARCB1_Q12824_167_TFPLCFDDHDPAVIHENASQPEVLVPIRLDMEIDGQKLR (UniProt Q12824)	-0.0714	0.0299
SMU1_Q2TAY7_219_SHVECAR (UniProt Q2TAY7)	0.194	0.11
RPP40_O75818_235_DLQCPVLQSSELEGTPEVSCR (UniProt O75818)	0.892	0.729
SMARCC1_Q92922_761_VDPTYGLESSCIAGTGPDEPEKLEGAEEEK (UniProt Q92922)	-0.397	-0.234
SLC25A16_P16260_246_THVNLLCGGVAGAIAQTISYPFDVTR (UniProt P16260)	0.365	0.384
SP110_Q9HB58_327_DDSTCNSTVETR (UniProt Q9HB58)	0.0292	-0.106
SEL1L3_Q68CR1_475_QEACHLHNSYLDLQR (UniProt Q68CR1)	-0.0373	-0.0246
SRD5A3_Q9H8P0_238_AGVVIHCNHR (UniProt Q9H8P0)	0.00183	-0.036
SEC13_P55735_77_GHEGPVWQVAWAHPMYGNILASCSYDR (UniProt P55735)	-0.107	-0.123

Target	probe-labelled cysteine peptide fold change (10 µM)	probe-labelled cysteine peptide fold change (50 µM)
SCFD2_Q8WU76_507_ALAQVFCEESGLSPLLQK (UniProt Q8WU76)	0.0961	0.0426
SLU7_O95391_445_CCHSFFK (UniProt O95391)	0.132	0.191
SIRT5_Q9NXA8_293+303_FHFQGPCGTTLPEALACHENETVS (UniProt Q9NXA8)	0.203	-0.0498
SIPA1_Q96FS4_467_AHTPCTPHTTYR (UniProt Q96FS4)	0.187	0.0943
SRGAP2_O75044_486_TDCSLAR (UniProt O75044)	-0.0891	-0.197
RSBN1_Q5VWQ0_671_IQLCDNDIYFIPR (UniProt Q5VWQ0)	0.00486	0.13
SASS6_Q6UVJ0_94_FIDLLQQCTQEHAK (UniProt Q6UVJ0)	0.0471	0.0533
SNX5_Q9Y5X3_250_NVADDYIHTAACLHSLALEEPTVIKK (UniProt Q9Y5X3)	-0.0814	-0.118
RPP40_O75818_49_VSFLIPECGILSEELK (UniProt O75818)	0.101	0.161
SCAPER_Q9BY12_336_DSLHSCDHPLAEK (UniProt Q9BY12)	-0.0351	-0.308
RPS6KA3_P51812_436_EDIGVGSYSVCK<|>RPS6KA2_Q15349_429_EDIGVGSYSVCK (UniProt Q15349+P51812)	-0.0733	-0.656
SH3KBP1_Q96B97_301_DCIDVGWWEGELNGRR (UniProt Q96B97)	-0.0866	-0.063
SCP2_P22307_115_QLIQGGVAECVLALGFEK (UniProt P22307)	-2.21	-2.14
SETDB1_Q15047_781_RLEECLPTGVYECNKR (UniProt Q15047)	-0.124	-0.00361
SESN1_Q9Y6P5_286_QLQECRDEEEASQEEMASR (UniProt Q9Y6P5)	-0.00479	-0.0495
SRI_P30626_75_CLTQSGIAGGYKPFNLETCR (UniProt P30626)	0.0396	-0.0761
SMARCA2_P51531_1016_ICNHPYMFQHIEESFAEHLGYSNGVINGAELYR (UniProt P51531)	-0.0517	-0.116
SNRNP200_O75643_576_RLATYGITVAELTGDHQLCK (UniProt O75643)	-0.0593	0.102
SORD_Q00796_179_VLVCGAGPIGMVTLLVAK (UniProt Q00796)	-0.904	-0.915
